Consider 40 compounds from PubChem BioAssay (NCATS).

Inconclusive results are not listed. Calls of active or inactive are those of the source. Calls follow the shape of the dose curve; as a rule, active = well fitted curve in the direction sought with a large enough effect in the main read-out, with a control signal flat (not every such curve was filed as active); inconclusive = small, poorly fitted or top-dose-only effect, or effect the other way, or a change in a side signal; inactive = no such curve, though single readings can be large or run the other way.

The test in a line: qHTS Validation Assay to Find Inhibitors of Chronic Active B-Cell Receptor Signaling (AID 485345). The note with it: ABC-DLBCL cells, chronic BCR signaling reporter, CBG luciferase; series mostly up to 46.1 µM; activity change: at the top concentration. The source says: NIH Molecular Libraries Probe Production Network [MLPCN]
NIH Chemical Genomics Center [NCGC]
PI Name: Dr. R. Eric Davis
Diffuse large B-cell lymphoma (DLBCL) is the most common category of non-Hodgkin lymphoma, with ~20,000 new cases per year in the United States. DLBCL should be regarded as a collection of different neoplasms. Microarray gene expression analysis has defined two principal types of DLBCL, named for their similarity to normal B cell stages or activation states: a germinal center B-cell (GCB) type, and an activated B-cell (ABC) type. In ABC-DLBCL, a constitutive high-level activity of the NF-kappaB family of transcription factors has been observed (1) and NF-kappaB target genes are more highly expressed in ABC primary tumors than in GCB tumors. Functional studies have shown a constitutive high-level activity of the IkappaB (inhibitor of kappa-B) kinase (IKK) complex. […] Further analysis of DLBCL primary tumors for NF-kappaB target gene expression imply that although CARD11 is required for constitutive IKK activity in all ABC-DLBCL lines, mutations in CARD11 may be the root cause of IKK activation only in lines or tumors with such mutations. In other words, CARD11 mutations may explain NF-kappaB activation in only 10% of ABC-DLBCL cases. […] This process has been termed 'chronic active BCR signaling' (CABS).
The goal of this screen is to find small-molecule inhibitors of the CABS pathway found in ABC-DLBCL lines using a cell-based assay that measures IkappaBalpa stability, which has already been extensively validated in the OCI-Ly3 line (PubChem AID:445; REF: 4).
A cell-sensor assay for I-kappa-B-alpha stabilization has been developed. The assay uses green (CBG68) and red (CBR) emitting beetle luciferases [Chroma-GloTM developed by Promega Corp.] where the green luciferase is fused to IkappaBalpha and the red luciferase is present in its native state. Both luciferase genes are stably present in the TMD8 human ABC DLBCL cell line, but their expression is under the control of tetracycline-inducible promoters. Following the addition of doxycycline to induce expression of the luciferases, the green luminescence in control cultures rises only slowly because the CBG fusion partner IkappaBalpha is targeted by IKK activity for rapid degradation. In contrast, green luminescence rises rapidly in the presence of proteasome inhibitors or IKK inhibitors. The rise in red luminescence of CBR is not affected by proteasome or IKK inhibitors, and serves as normalization for cell number and nonspecific effects. Compounds were screened as a concentration-titration series that ranged from 46 uM to 3 nM.
NCGC Assay Protocol Summary:
Cells were seeded in 1536-well plates at 5000 cells/4uL in IMDM medium containing 0.5% FBS, w/o phenol red, 1% penicillin/streptomycin. Then, 23 nL of compounds or DMSO were delivered to each well using a pin tool. One uL 20ng/ml doxycycline was then dispensed into white solid 1536-well plates and the plates were incubated at 37C/5% C02 in a cell incubator for 4 hrs. Then 4 uL luminescent substrate mix (in-house prepared: 150 mM Tris-Cl, pH 7.6, 3 mM MgCl2, 1% Triton X-100, 5 mM DTT, 0.2 mM CoA, 0.15 mM ATP, 5 mM D-luciferin, final concentrations) was added to each well. The plate was incubated at r.t. for 10-15 min. The plates were measured on a ViewLux plate reader for green luminescence (540/20 nm filter) and red luminescence (618/8 nm filter). The green and red luminescent signals were corrected for red and green luminescence filter overlap using previously determined filter calibration constants (determined using the procedure outlined in the Promega Technical Manual; REF 4). The %Activity was determined from the ratio of corrected green/red luminescent values. MG132 were used as control. Green luminescent and ratio %Activity was determined by normalizing to the difference in signal between basal cells (0% Activity) and cells incubated with 10 uM of the proteasome inhibitor MG-132 (100% Activity). […]
On the technique in general: qHTS replaces the single test concentration by a dilution series.
`CCCCCCC(=O)OC1CC(C)(C)NC(C)(C)C1`: the “activity change” value is -0.46% (inactive).
`NCCC1CCCC(CCN)N1` (stereo not given): the “activity change” value is -7.44% (inactive).
On to `COc1cc(N)c(Cl)cc1C(=O)OCCN1CCCCC1`, for which the “activity change” value is -11.7% (inactive).
Regarding `CCN(c1nc(N)c(C(=O)N=C(N)N)nc1Cl)C(C)C`, the “activity change” value is 11.9% (inactive).
Consider `COc1cc(CNC(=O)CCCCCCC(C)C)ccc1O`, for which the “activity change” value was -2.71% (inactive).
On to `NC(=O)c1ccccc1`, for which the “activity change” value was -0.567% (inactive).
For `CCCCCCCCCC[Si](C)(C)CCC(=O)NC(Cc1ccc(C)cc1)c1ccccc1` (stereo not given) the value was -13.9% (inactive).
`CC1CCN=C(N)S1` (stereo not given): the “activity change” value was -1.12% (inactive).
For the compound `CC(N)=O`, the “activity change” value was 9.32% (inactive).
Regarding `CCCCCCC/C=C\CCCCCCCCC(=O)O`, the “activity change” value is -4.93% (inactive).
Turning to `CC(=O)O[C@H]1CC2(C)[C@@H](C[C@@H](O)[C@H]3[C@@]4(C)CC[C@@H](O)[C@@H](C)[C@@H]4CC[C@@]32C)C1=C(CCC=C(C)C)C(=O)O` (stereo not given in full), the “activity change” value is -5% (inactive).
`Oc1cc(O)c2c(c1)O[C@H](c1ccc(O)c(O)c1)[C@@H](O)C2`: the “activity change” value was -1.58% (inactive).
With `CCCCS(=N)(=O)CC[C@H](N)C(=O)O` (stereo not given in full), the “activity change” value is -2.11% (inactive).
In the case of `NC1(C(=O)O)CCc2cc(C(=O)O)ccc21` (stereo not given), the “activity change” value is -4.69% (inactive).
On to `Oc1cc2c(cc1O)C(c1ccccc1)CNCC2` (stereo not given), for which the “activity change” value is 2.08% (inactive).
For the compound `C=C(C)C1CC=C(C(=O)O)CC1` (stereo not given), the “activity change” value is -1.16% (inactive).
For `COCc1nc2c([nH]1)c(=O)n(C)c(=O)n2CC(C)C`, the “activity change” value is 20.4% (inactive).
In the case of `NCCCNCCCCNCCCN`, the “activity change” value is 1.4% (inactive).
As for `CC(C)C[C@H](NC(=O)[C@H](O)[C@H](N)Cc1ccccc1)C(=O)O`, the figure is -2.86% (inactive).
In the case of `Cn1cc(C(F)(F)F)nc1-c1ccc(OCC(O)CNCCOc2ccc(O)c(C(N)=O)c2)cc1` (stereo not given), the “activity change” value was 0.635% (inactive).
Turning to `CC(C)(C)NCC(O)COc1cccc2[nH]c(=O)[nH]c12` (stereo not given), the “activity change” value was -5.82% (inactive).
For `N[C@@H](Cc1ccc(O)c(I)c1)C(=O)O` the value was 0.175% (inactive).
With `N=C(N)c1ccc(N)cc1`, the “activity change” value is -3.13% (inactive).
Consider `CC(C)NC[C@H](O)COc1cccc2ccccc12`, for which the “activity change” value was -4.58% (inactive).
In the case of `CCCCCCCCCC(=O)NC(CN1CCOCC1)[C@H](O)c1ccccc1` (stereo not given in full), the “activity change” value is -0.305% (inactive).
For the compound `CC1=C(C(=O)O)N2C(=O)[C@@H](NC(=O)C(N)C3=CCC=CC3)[C@H]2SC1` (stereo not given in full), the “activity change” value was -0.707% (inactive).
Consider `NCCS(=O)O`, for which the “activity change” value is -1.34% (inactive).
As for `CCN(CC)CCOC(=O)c1cc(Cl)c(N)cc1OC`, the figure is -2.77% (inactive); as for `NOCC(=O)O`, -1.36% (inactive); as for `NC1(C(=O)O)CCCCC1`, -3.44% (inactive).
With `CCCCCC(O)CCCC(=O)O` (stereo not given), the “activity change” value was -8.8% (inactive).
With `O=C(O)/C=C/c1ccc(O)c(O)c1`, the “activity change” value was -12% (inactive).
Regarding `CCCc1c(OCCCOc2ccc(OCC(=O)O)cc2)ccc(C(C)=O)c1O`, the “activity change” value is -10.3% (inactive).
As for `O[Si](CCCN1CCCCC1)(c1ccc(F)cc1)C1CCCCC1` (stereo not given), the figure is -5.76% (inactive).
As for `C=CCN1CCc2c(cc(O)c(O)c2Cl)C(c2ccccc2)C1` (stereo not given), the “activity change” value was 0.0191% (inactive).
Regarding `Nn1nnc2ccccc21`, the “activity change” value was -2.46% (inactive).
Turning to `C[C@@]1(C2CCCC2)Cc2cc(OCC(=O)O)c(Cl)c(Cl)c2C1=O`, the “activity change” value was 20.1% (inactive).
`CC(=O)NCCc1c[nH]c2ccc(O)cc12`: the “activity change” value was -5.86% (inactive).
Regarding `CC[N+](CC)(CC)CC(=O)Nc1c(C)cccc1C`, the “activity change” value was -14.7% (inactive).
For the compound `Cc1cccc(C(=O)NCN2CCN(c3ccccc3C#N)CC2)c1`, the “activity change” value was -13.1% (inactive).
